Read-out in test [1]: E-selectin (Homo sapiens) (UniProt P16581)
The test can be described thus: BSK_SAg_Eselectin: BioMAP Diversity Plus: SAg Assay for Eselectin Biomarker Activity (AID 2283091). Particulars: primary human HUVEC with PBMC; actives raise or lower the signal. The method in brief: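 Human umbilical vein endothelial cells co-cultured with peripheral blood mononuclear cells, SAg system. E-selectin is measured by ELISA 24 h after dosing and fitted bidirectionally against DMSO. Cytotoxicity is checked by SRB staining of parallel cultures.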

Read-out in test [2]: Monokine induced gamma interferon (MIG), CXCL9 (gene 4283)
The test can be described thus: BSK_SAg_MIG: BioMAP Diversity Plus: SAg Assay for Monokine induced gamma interferon (MIG) Biomarker Activity (AID 2283092). Particulars: primary human HUVEC with PBMC; actives raise or lower the signal. In short, it runs like this: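 ELISA readout of MIG/CXCL9; primary human umbilical vein endothelial cells co-cultured with peripheral blood mononuclear cells; 24 h post-dose; gain/loss fit vs DMSO baseline.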

The nature of test [3]: BSK_SAg_PBMCCytotoxicity: PBMC Cytotoxicity Assessment in the BioMAP Diversity Plus: SAg Assay (AID 2283093).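 Also: PBMC viability measured as Alamar Blue reduction fluorescence at 546/580 nm; fitted both ways against DMSO so a hit may be loss or gain of signal.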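 As to AC50: PBMC superantigen activated with SEB plus TSST-1 one hour after compound addition.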 Particulars: primary human HUVEC with PBMC. The method in brief:
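Alamar Blue reduction (6 h, ex/em 546/580 nm) read after 90 h culture of PBMC pre-dosed 1 h then stimulated with SEB plus TSST-1, 20 ng/mL each. Gain or loss of signal fitted relative to DMSO.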

Read-out in test [4]: Interleukin-8 (IL8), CXCL8 (gene 3576)
The test can be described thus: BSK_SAg_IL8: BioMAP Diversity Plus: SAg Assay for Interleukin-8 (IL8) Biomarker Activity (AID 2283094). Particulars: primary human HUVEC with PBMC; actives raise or lower the signal. The method in brief: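 Primary human endothelial cells with PBMC, exposed 24 h; IL-8 determined by ELISA, analysed bidirectionally relative to DMSO.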

Test [5] in a line: BSK_SAg_Proliferation: Cell Proliferation Assessment in the BioMAP Diversity Plus: SAg Assay (AID 2283095).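 Also: relative cell number as total protein by SRB absorbance in sub-confluent culture.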 Particulars: primary human HUVEC with PBMC. The method in brief: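 A human primary co-culture of umbilical vein endothelium and blood mononuclear cells receives compound; relative cell number is quantified at 96 h by SRB staining and 560 nm absorbance, with DMSO-referenced bidirectional curve fitting.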

Test [6] can be described thus: BSK_SAg_SRB: Viability Assessment in the BioMAP Diversity Plus: SAg Assay (AID 2283096).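 Also: cells read one day after compound addition; hits may be either gain or loss of signal compared with DMSO.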 The following applies: primary human HUVEC with PBMC. In short, it runs like this: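 SRB absorbance at 560 nm served as the viability read-out. Cells (HUVEC plus peripheral blood mononuclear cells) were TCA-fixed and stained 24 h post-dosing; activity fitted in both directions against DMSO controls.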

Test [7] deals with human Ephrin type-A Receptor 1 (EphA1), EPHA1 (gene 2041) (UniProt P21709). The test can be described thus: NVS_ENZ_hEphA1: NovaScreen (NVS) Enzymatic Assay for human Ephrin type-A Receptor 1 (EphA1) (AID 2283158; active = hit-call score of the fitted dose curve at least 0.9, where 1 is the maximum;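 also: activity is signal loss versus DMSO meaning EphA1 kinase inhibition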). In short, it runs like this:
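Cell-free kinase activity with recombinant protein, 1 hour after dosing; product separated by electrophoretic mobility shift, fluorescence read. Primary screen at 25 uM in duplicate; hits run as concentration-response up to 50 uM, relative to DMSO.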

In test [8] the target is human CYP19A1, CYP19A1 (gene 1588) (UniProt P11511). The test can be described thus: NVS_ADME_hCYP19A1: NovaScreen (NVS) CYP450-related Enzyme Activity (ADME) Assay for human CYP19A1 (AID 2283098; active = hit-call score of the fitted dose curve at least 0.9, where 1 is the maximum;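 also: potency for inhibitors seen as loss of fluorescent enzyme signal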). The method in brief:
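Primary testing was in duplicate at a single 10 uM concentration, with actives followed up in concentration-response series. Fluorescence read-out of recombinant enzyme activity at 0.5 h, cell-free. Acetonitrile was the negative-control baseline.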

Test [9] concerns the target human CYP2D6, CYP2D6 (gene 1565) (UniProt P10635). The test can be described thus: NVS_ADME_hCYP2D6: NovaScreen (NVS) CYP450-related Enzyme Activity (ADME) Assay for human CYP2D6 (AID 2283107; active = hit-call score of the fitted dose curve at least 0.9, where 1 is the maximum). The method in brief: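 Cell-free assay using recombinant human CYP2D6 expressed in insect cells, with a fluorogenic substrate read after 1 h. Primary screen in duplicate at 10 uM; actives followed up in concentration series. Loss of signal fitted relative to acetonitrile.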

For test [10], the target named is human Caspase 5 (CASP5), CASP5 (gene 838) (UniProt P51878). The test can be described thus: NVS_ENZ_hCASP5: NovaScreen (NVS) Enzymatic Assay for human Caspase 5 (CASP5) (AID 2283137; active = hit-call score of the fitted dose curve at least 0.9, where 1 is the maximum). The method in brief: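 Caspase 5 enzyme activity, detected as fluorescence signal loss, is measured in a biochemical format using E. coli-expressed protein. Reading occurs 2 hours post-dosing. Screening runs at 25 uM, with confirmed actives titrated to 50 uM maximum.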
Sequence of human Caspase 5 (CASP5), CASP5 (gene 838) (P51878 whole entry, looked up): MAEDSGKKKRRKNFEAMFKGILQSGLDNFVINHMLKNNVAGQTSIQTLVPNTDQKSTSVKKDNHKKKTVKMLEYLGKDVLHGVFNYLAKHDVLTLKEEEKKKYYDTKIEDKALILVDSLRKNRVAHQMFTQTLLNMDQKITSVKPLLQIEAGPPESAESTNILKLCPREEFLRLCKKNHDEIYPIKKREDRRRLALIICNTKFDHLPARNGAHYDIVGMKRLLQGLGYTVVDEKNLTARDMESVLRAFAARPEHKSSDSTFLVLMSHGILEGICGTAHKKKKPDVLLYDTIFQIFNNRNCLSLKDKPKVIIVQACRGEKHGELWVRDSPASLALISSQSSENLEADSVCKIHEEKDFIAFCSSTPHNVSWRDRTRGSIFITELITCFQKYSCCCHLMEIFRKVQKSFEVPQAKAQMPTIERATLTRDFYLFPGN

Test [11] concerns the target Cytochrome P450 3A4 (Homo sapiens) (UniProt P08684). The test can be described thus: NVS_ADME_hCYP3A4: NovaScreen (NVS) CYP450-related Enzyme Activity (ADME) Assay for human CYP3A4 (AID 2283110; active = hit-call score of the fitted dose curve at least 0.9, where 1 is the maximum). The method in brief: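 Compounds screened in duplicate at 10 uM, with follow-up concentration-response for actives, against insect-cell-expressed recombinant enzyme. Activity read by fluorescence 0.33 h after dosing; loss of signal versus acetonitrile control indicates inhibition.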

The target in test [12] is human Dual Specificity Protein Phosphatase 3 (DUSP3), DUSP3 (gene 1845) (UniProt P51452). The test can be described thus: NVS_ENZ_hDUSP3: NovaScreen (NVS) Enzymatic Assay for human Dual Specificity Protein Phosphatase 3 (DUSP3) (AID 2283152; active = hit-call score of the fitted dose curve at least 0.9, where 1 is the maximum). In short, it runs like this: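 Cell-free fluorescence-intensity enzyme activity assay with recombinant protein and substrate; loss of signal fitted relative to DMSO baseline. Primary screen in duplicate at 25 uM, actives then run in concentration series; measured 0 h after dosing.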
Sequence of human Dual Specificity Protein Phosphatase 3 (DUSP3), DUSP3 (gene 1845) (P51452 whole entry, looked up): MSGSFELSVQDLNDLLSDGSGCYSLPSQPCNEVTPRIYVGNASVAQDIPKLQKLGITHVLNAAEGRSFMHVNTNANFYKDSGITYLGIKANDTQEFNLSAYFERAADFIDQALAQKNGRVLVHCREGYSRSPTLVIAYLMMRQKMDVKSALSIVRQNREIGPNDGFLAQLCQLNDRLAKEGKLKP

For test [13], the target named is human Matrix Metalloproteinase-9 (MMP9), MMP9 (gene 4318) (UniProt P14780). The test can be described thus: NVS_ENZ_hMMP9: NovaScreen (NVS) Enzymatic Assay for human Matrix Metalloproteinase-9 (MMP9) (AID 2283190; active = hit-call score of the fitted dose curve at least 0.9, where 1 is the maximum;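 also: cell-free recombinant MMP9 protease activity read by fluorescent substrate signal; active means inhibition seen as loss of fluorescence signal versus DMSO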). In short, it runs like this:
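Cell-free fluorescence-intensity enzyme activity assay using extracted protein, read 1 h after dosing. Loss of signal versus DMSO baseline indicates inhibition; primary screen in duplicate at 25 uM, actives followed up in concentration series.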

Test [14] deals with human CYP2C9, CYP2C9 (gene 1559) (UniProt P11712). The test can be described thus: NVS_ADME_hCYP2C9: NovaScreen (NVS) CYP450-related Enzyme Activity (ADME) Assay for human CYP2C9 (AID 2283108; active = hit-call score of the fitted dose curve at least 0.9, where 1 is the maximum). In short, it runs like this: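 Fluorescence readout of CYP2C9 activity (SF9-expressed human enzyme) at 0.75 h. The primary screen used 10 uM in duplicate, with concentration-response follow-up for actives; acetonitrile was the negative control.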
Sequence of human CYP2C9, CYP2C9 (gene 1559) (P11712 whole entry, looked up): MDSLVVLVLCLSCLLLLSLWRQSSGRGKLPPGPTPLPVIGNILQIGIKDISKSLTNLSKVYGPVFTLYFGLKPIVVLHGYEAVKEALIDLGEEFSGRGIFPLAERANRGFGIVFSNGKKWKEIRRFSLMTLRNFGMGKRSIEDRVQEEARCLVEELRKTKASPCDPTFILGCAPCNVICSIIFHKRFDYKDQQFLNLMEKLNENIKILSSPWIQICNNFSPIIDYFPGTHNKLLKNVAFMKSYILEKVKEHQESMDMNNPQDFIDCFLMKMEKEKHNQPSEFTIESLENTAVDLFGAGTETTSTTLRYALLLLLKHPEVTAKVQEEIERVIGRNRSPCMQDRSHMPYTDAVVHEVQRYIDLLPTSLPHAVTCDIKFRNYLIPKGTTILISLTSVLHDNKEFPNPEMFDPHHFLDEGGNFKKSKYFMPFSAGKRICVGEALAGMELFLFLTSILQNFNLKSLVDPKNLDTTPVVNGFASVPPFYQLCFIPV

“And” between values parts separate entries of the source, which are not always exact repeats. Equal entries are not always repeated. Inconclusive results are not listed. A structure can be active in one record and inactive in another. The source made the active and inactive calls. The calls were made as follows, unless noted: active = hit-call score of the fitted dose curve at least 0.9, where 1 is the maximum; inactive = score below 0.9.

Sequence of human Ephrin type-A Receptor 1 (EphA1), EPHA1 (gene 2041) (P21709 whole entry, looked up): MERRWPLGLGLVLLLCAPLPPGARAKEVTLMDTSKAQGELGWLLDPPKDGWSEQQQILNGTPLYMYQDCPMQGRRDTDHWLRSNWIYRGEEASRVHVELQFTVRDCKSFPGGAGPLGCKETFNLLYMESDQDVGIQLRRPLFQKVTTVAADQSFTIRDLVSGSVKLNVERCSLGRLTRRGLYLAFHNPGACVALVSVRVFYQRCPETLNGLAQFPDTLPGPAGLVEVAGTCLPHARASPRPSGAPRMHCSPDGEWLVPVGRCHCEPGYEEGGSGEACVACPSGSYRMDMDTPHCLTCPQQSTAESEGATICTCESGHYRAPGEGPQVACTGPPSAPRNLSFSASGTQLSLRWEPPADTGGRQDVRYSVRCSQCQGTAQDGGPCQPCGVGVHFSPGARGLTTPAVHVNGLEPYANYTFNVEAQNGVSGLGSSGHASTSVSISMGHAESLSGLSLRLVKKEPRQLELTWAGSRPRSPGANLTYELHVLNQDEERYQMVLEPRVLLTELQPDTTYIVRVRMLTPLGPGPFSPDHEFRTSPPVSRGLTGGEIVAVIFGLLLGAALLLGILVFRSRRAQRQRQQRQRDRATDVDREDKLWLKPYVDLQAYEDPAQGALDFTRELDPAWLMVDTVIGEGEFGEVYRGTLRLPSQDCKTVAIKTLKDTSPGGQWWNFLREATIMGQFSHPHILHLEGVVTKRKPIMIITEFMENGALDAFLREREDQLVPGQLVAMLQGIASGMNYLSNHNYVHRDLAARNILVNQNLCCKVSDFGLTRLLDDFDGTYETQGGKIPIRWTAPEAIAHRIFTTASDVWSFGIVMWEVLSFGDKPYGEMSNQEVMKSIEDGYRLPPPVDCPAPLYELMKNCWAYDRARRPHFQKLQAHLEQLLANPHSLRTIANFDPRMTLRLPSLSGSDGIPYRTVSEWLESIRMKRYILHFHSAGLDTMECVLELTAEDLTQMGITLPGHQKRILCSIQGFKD
Sequence of E-selectin (Homo sapiens) (P16581 whole entry, looked up): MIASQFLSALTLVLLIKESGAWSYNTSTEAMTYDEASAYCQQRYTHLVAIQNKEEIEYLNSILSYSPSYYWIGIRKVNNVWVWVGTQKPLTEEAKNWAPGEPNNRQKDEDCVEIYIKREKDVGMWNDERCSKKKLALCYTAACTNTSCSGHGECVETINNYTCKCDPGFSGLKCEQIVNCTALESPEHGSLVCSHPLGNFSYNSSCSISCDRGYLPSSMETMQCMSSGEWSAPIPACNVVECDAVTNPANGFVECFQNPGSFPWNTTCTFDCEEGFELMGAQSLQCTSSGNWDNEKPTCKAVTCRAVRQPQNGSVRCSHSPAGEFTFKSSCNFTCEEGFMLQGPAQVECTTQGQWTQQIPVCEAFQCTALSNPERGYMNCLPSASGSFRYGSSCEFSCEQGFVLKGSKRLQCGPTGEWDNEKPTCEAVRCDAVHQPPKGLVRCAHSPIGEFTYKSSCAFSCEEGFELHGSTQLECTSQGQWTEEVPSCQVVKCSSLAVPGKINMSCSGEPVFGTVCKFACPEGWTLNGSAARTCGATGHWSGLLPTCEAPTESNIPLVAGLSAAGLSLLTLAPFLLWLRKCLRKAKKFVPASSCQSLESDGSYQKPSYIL
Sequence of human CYP2D6, CYP2D6 (gene 1565) (P10635 whole entry, looked up): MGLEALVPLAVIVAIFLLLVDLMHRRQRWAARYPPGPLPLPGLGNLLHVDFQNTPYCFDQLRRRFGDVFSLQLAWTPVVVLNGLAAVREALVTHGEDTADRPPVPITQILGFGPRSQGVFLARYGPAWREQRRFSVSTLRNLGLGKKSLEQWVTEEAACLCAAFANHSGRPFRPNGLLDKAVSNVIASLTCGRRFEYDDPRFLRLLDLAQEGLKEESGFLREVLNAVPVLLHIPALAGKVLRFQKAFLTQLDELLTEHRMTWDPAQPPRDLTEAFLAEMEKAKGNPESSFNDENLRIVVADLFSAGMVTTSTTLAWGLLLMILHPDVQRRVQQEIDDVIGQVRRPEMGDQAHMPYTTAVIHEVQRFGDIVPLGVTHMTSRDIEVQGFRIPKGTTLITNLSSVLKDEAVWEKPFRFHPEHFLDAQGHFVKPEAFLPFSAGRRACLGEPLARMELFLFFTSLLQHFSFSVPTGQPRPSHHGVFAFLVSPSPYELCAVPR
Sequence of Cytochrome P450 3A4 (Homo sapiens) (P08684 whole entry, looked up): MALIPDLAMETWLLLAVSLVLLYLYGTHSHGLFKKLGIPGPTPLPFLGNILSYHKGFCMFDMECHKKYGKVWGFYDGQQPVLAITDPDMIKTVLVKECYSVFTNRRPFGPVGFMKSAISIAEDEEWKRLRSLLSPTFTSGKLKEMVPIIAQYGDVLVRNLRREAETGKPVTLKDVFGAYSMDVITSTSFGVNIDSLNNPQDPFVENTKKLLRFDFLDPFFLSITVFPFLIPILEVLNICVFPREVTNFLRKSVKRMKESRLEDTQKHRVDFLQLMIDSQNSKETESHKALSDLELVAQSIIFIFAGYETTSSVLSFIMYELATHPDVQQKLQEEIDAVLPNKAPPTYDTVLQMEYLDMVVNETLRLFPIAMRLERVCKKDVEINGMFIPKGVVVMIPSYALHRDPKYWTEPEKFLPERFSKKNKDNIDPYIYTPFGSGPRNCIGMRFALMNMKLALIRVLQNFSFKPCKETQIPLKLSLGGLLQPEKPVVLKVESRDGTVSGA
Sequence of human Matrix Metalloproteinase-9 (MMP9), MMP9 (gene 4318) (P14780 whole entry, looked up): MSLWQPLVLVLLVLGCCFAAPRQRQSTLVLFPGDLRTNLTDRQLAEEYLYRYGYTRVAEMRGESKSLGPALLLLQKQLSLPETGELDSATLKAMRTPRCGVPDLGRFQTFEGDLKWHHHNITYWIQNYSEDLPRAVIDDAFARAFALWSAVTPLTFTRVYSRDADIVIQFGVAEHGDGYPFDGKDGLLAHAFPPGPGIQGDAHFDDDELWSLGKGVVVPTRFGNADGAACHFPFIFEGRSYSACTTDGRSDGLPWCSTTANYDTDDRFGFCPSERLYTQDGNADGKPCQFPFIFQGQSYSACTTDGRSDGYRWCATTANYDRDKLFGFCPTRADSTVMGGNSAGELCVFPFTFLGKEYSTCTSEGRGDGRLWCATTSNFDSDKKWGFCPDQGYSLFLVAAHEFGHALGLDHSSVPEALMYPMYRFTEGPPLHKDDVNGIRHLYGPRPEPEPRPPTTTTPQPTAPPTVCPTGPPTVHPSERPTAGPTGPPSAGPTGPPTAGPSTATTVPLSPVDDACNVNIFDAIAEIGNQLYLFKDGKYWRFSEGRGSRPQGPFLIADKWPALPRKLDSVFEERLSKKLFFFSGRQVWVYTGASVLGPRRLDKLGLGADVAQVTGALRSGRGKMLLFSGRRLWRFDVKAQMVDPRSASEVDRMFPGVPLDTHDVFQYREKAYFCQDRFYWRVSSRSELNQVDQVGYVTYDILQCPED
Sequence of human CYP19A1, CYP19A1 (gene 1588) (P11511 whole entry, looked up): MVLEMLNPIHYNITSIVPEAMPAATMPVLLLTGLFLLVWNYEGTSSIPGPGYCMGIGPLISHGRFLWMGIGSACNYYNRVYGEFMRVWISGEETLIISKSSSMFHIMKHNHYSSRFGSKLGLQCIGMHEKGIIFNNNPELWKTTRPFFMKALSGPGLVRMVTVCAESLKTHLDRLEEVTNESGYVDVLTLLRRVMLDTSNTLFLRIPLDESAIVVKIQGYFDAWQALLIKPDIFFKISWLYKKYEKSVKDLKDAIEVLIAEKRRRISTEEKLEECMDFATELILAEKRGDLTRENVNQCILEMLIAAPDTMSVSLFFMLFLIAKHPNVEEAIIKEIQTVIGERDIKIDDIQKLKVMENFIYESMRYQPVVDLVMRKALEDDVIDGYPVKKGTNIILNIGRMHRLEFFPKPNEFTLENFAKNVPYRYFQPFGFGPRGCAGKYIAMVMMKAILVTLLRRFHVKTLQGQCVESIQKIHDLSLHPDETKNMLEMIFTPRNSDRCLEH

For the compound `O=C=NCc1cccc(CN=C=O)c1`, the result in [1], in [2], in [3], in [4], in test [5] and in test [6] was inactive.
On to `CCN(CC)c1ccc(C=O)cc1`, for which the outcome in test [1], in test [2], in test [3], in test [4], in test [5] and in [6] was inactive.
In general, AC50 refers to the concentration giving half of the maximal activity seen. Turning to `NS(=O)(=O)C(F)(F)C(F)(F)C(F)(F)C(F)(F)C(F)(F)C(F)(F)F`, the AC50 in test [1] is 41.7 µM (active) and 21.7 µM (active); in test [3], 11.8 µM (active); in [4], 30 µM (active); in [6] it was 55.3 µM (active). Also, the outcome in [2], in test [3], in test [4], in test [5] and in [6] was inactive.
For `FC(F)(F)C(F)(F)C(F)(F)C(F)(F)C(F)(F)C(F)(F)C(F)(F)CCI`, the result in [1], in test [2], in test [3], in [4], in test [5] and in [6] was inactive.
For `O=C(O)CCC(F)(F)C(F)(F)C(F)(F)F`, the result in test [1], in [2], in test [3], in [4], in [5] and in [6] was inactive.
As to `Cc1cc(O)c(C(C)(C)C)cc1C(C)(C)C`, the half-maximal activity concentration (AC50) in test [1] was 5.34 µM (active); in [2], 10.2 µM (active); in [3], 3.79 µM (active); in test [4] it was 5.33 µM (active); in test [5], 3.82 µM (active); in test [6] it was 6.3 µM (active). The compound was called inactive in test [7].
In the case of `Cc1cc(=O)[nH]c(C(C)C)n1`, the AC50 in [7] was 9.31 µM (active).
For the compound `CCc1cc(Cc2cc(CC)c(N)c(CC)c2)cc(CC)c1N`, the AC50 in [8] was 1.7 µM (active).
Consider `NC(=O)C(F)(F)C(F)(F)C(F)(F)C(F)(F)C(N)=O`, for which the outcome in [1], in test [2], in test [3], in test [4], in test [5] and in test [6] was inactive.
For `CC1=CC2C3C=CC(C3)C2C1C` (stereo unspecified), the outcome in [1], in [2], in test [3], in [4], in test [5] and in test [6] was inactive. The figures for the AC50 in test [9] and in test [10] were 2.84 µM (active) and 13.1 µM (active), respectively.
With `COC(=O)c1ccc(C=O)cc1`, the concentration at half-maximal activity (AC50) in [11] is 0.00779 µM (active).
As to `C=C(C)C(=O)OCC(F)(F)C(F)(F)C(F)(F)C(F)F`, the outcome in test [1], in test [2], in test [3], in [4], in test [5] and in test [6] was inactive.
Consider `COC(F)(C(F)F)C(F)(F)F` (stereo unspecified), for which the result in [1], in [2], in [3], in [4], in test [5] and in test [6] was inactive.
Regarding `NCC(F)(F)C(F)(F)C(F)(F)C(F)(F)C(F)(F)C(F)(F)F`, the result in test [1], in test [2], in test [3], in test [4], in [5] and in [6] was inactive.
For the compound `O=C(O)CCC(F)(F)C(F)(F)C(F)(F)C(F)(F)C(F)(F)C(F)(F)C(F)(F)F`, the outcome in [1], in test [2], in test [3], in test [4], in test [5] and in [6] was inactive.
As for `O=C(Cl)C(F)(F)C(F)(F)C(F)(F)C(F)(F)C(F)(F)C(F)(F)F`, the outcome in test [1], in test [2], in test [3], in [4], in test [5] and in [6] was inactive.
For `O=C(c1ccccc1)c1ccc(O)cc1O`, the result in test [1], in [2], in test [3], in [4], in [5] and in [6] was inactive. In addition, the outcome in test [7] was inactive. The results for the AC50 in [9], in test [12] and in test [13] were 5 µM (active), 16.5 µM (active) and 13.7 µM (active), respectively.
`O=C(O)C(F)(F)OC(F)(F)C(F)(F)OC(F)(F)C(F)(F)OC(F)(F)F`: the result in test [1], in test [2], in [3], in [4], in [5] and in test [6] was inactive.
With `CC(C)=CCCC(C)O` (stereo unspecified), the call in test [9] and in [14] was inactive.
Turning to `OCC(F)(F)C(F)(F)C(F)(F)CO`, the outcome in test [1], in test [2], in test [3], in test [4], in test [5] and in test [6] was inactive.

For the origin of these results see PubChem BioAssay (EPA / NIEHS).
